The list is not random: actives were taken first. Their share in the collection is about 3.1%.
FGF22 binding: binders of human FGF22 protein, primary screen, FGF22 synaptogenesis inhibitor project, biophysical, thermal shift, single point | activity (Tm shift, normalised), % at 9.99 µM | 340,000 tested, 1.5% active | recombinant FGF22 thermal shift, SYPRO orange fluorescence; percent of sucrose octasulfate shift, DMSO zero | Fibroblast growth factor 22 (Homo sapiens), Q9HCT0 | AID 651658, 2012;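 active = mean Tm shift, scaled 0 neutral to 100 positive control, at about 1.3% or above, every replicate too, limit read from the data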
ERAP1 inh: human ERAP1 aminopeptidase inhibitors, primary screen, biochemical, single point, plate reader; inhibition, % at 10.7 µM; Endoplasmic reticulum aminopeptidase 1 (Homo sapiens), Q9NZ08; 340,000 tested, 0.15% active; AID 652197, 2013; recombinant ERAP1, Leu-AMC fluorescence, 60 min;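 active = mean replicate inhibition of at least 30%, or all replicates individually reaching that 30% level; inactive = mean below 30% and not every replicate reaching it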;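 also: 0% = neutral control wells and 100% = L-leucinethiol positive control wells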
CASP6 VEID inh: human caspase-6 inhibitors, primary screen, biochemical, VEID-R110 fluorescence, single point, set 2; inhibition, % at 12.5 µM; purified caspase-6, Z-VEID-R110 cleavage fluorescence; AID 686996, 2013; 350,000 tested, 0.53% active;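 active = mean inhibition across replicates at least about 35%, with every replicate also reaching that limit, limit read from the data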;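 also: 0% = median of neutral control wells and 100% = no fluorescence left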
Target sequence (P55212 24-179 limits assumed): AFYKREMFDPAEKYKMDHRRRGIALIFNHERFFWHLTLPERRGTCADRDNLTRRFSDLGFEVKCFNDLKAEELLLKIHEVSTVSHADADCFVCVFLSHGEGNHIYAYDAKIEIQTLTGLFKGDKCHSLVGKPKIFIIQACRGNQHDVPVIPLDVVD
Target sequence (P55212 194-293 limits assumed): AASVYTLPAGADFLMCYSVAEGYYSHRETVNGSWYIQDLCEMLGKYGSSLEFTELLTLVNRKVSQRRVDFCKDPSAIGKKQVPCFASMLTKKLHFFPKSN
SIRT5 inh: SIRT5 desuccinylase inhibitors, primary screen, biochemical, fluorescence imaging, single point, set 5 | NAD-dependent protein deacylase sirtuin-5, mitochondrial (Homo sapiens), Q9NXA8 | Purified SirT5, succinyl-peptide AMC, trypsin-coupled fluorescence | inhibition, % at 15 µM | 330,000 tested, 1.1% active | AID 652115, 2013; in the data active = inhibition above about 15%
Target sequence (Q9NXA8 whole entry, looked up): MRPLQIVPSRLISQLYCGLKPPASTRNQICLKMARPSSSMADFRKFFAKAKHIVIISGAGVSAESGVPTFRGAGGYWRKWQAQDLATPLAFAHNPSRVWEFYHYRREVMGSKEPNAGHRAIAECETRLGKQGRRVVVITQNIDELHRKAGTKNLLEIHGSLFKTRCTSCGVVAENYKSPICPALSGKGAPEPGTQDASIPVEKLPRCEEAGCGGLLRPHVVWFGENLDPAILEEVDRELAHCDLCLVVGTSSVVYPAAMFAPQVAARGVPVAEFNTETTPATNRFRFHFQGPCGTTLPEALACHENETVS
The depositor's hits bear a star; · = no result shown.

SMILES	FGF22 binding	ERAP1 inh	CASP6 VEID inh	SIRT5 inh
COc1ccc2c3c(n(C)c2c1)[C@H](CO)N(S(C)(=O)=O)CC31CCN(CC2CCCC2)CC1	-0.1	-0.3	-1.7	-0.4
COC(=O)C[C@H]1CC[C@@H]2[C@@H](COc3ccc(NC(=O)c4cccc(Cl)c4)cc3C(=O)N2C)O1	0.2	3.5	4.3	16.3*
NC(=O)CSc1nc2ccccc2n1-c1ccccc1	-0.2	-2.0	0.4	26.1*
CC(C)CC#Cc1ccc2c(c1)O[C@H](CN(C)C(=O)c1ccccc1F)[C@@H](C)CN([C@@H](C)CO)S2(=O)=O	-0.4	4.0	-1.2	9.0
COc1cc(C(=S)N2CCOCC2)ccc1OC(=O)/C=C/c1ccco1	43.1*	-1.3	1.2	·
CCCC#Cc1ccc2c(c1)O[C@H](CN(C)C(=O)Nc1ccccc1F)[C@@H](C)CN([C@H](C)CO)S2(=O)=O	-0.2	0.3	0.2	20.7*
O=C(/C=C/c1ccc(N2CCCCC2)c([N+](=O)[O-])c1)c1ccc(O)cc1	43.1*	-5.7	-0.6	7.0
Cc1noc(C)c1S(=O)(=O)N(C)C[C@@H]1Oc2ccc(NC(=O)Cc3ccccc3)cc2CC(=O)N([C@H](C)CO)C[C@H]1C	-0.1	·	·	·
COc1ccc(NC(=O)CCSc2nnnn2C)cc1	-0.1	0.5	1.1	17.8*
COc1ccc(CCN(C)C2CCCN(S(=O)(=O)N(C)C)C2)cc1OC (stereo not given)	-0.2	-0.6	1.6	15.2*
Cc1cc2nc(N3C(=O)CNC3=S)sc2cc1C	43.2*	0.7	-1.2	2.1
C=CCNc1nc(Cl)nc(Nc2ccc(OC)cc2OC)n1	43.0*	1.5	3.1	-0.4
O=C(CCCN1C(=O)/C(=C\c2cccs2)SC1=S)Nc1ccc(O)cc1C(=O)O	-0.1	3.5	13.9	-2.6
Cc1nnc(NS(=O)(=O)c2ccc(N=Nc3ccc(N)nc3N)cc2)s1	0.1	5.4	68.5*	·
NS(=O)(=O)c1ccc(NC2=CC(=O)C(=O)c3ccccc32)cc1	-0.5	-2.4	68.3*	1.5
CC1CCCCC12NC(=O)N(CC(=O)Nc1ccccc1N1CCOCC1)C2=O (stereo not given)	43.5*	-2.3	-1.7	-0.1
O=C(CCNC(=O)c1ccccc1)Nc1ccc(F)c(Cl)c1	43.6*	-4.9	-0.9	-4.3
Nc1c(C(=O)O)ccc2c1C(=O)c1ccccc1C2=O	0.4	6.2	21.6	-1.1
CCCS(=O)(=O)c1c(S(=O)(=O)CCC)c2ccc(C(N)=O)cn2c1C(=O)c1ccc(F)cc1	0.2	1.0	2.0	11.4
Cc1ccccc1C(=O)NC(=S)NCCC1=CCCCC1	0.2	-9.3	0.5	34.8*
CC(=O)NCCc1c[nH]c2ccc(OCc3ccccc3)cc12	-0.1	1.9	4.5	-8.3
CCC(C)NC(=O)C1CCN(S(=O)(=O)c2ccc3nc4c(c(C(=O)O)c3c2)CCCCC4)CC1 (stereo not given)	0.1	1.5	0.1	1.5
C[C@@H](O)C#Cc1cnc2c(c1)C(=O)N([C@@H](C)CO)C[C@H](C)[C@H](CN(C)C(=O)Cc1ccccn1)O2	-0.1	-2.0	-2.7	-2.7
O=C(N/N=C/c1cccs1)c1cc(-c2cccc3ccccc23)n[nH]1	43.7*	-0.8	3.9	-2.7
C[C@H](CO)N1C[C@H](C)[C@H](CN(C)CC2CCOCC2)Oc2ncc(-c3cccc(F)c3)cc2C1=O	-0.3	·	·	-0.6
SMILES	FGF22 binding	ERAP1 inh	CASP6 VEID inh	SIRT5 inh
CCC(=O)N1CCc2cc(Br)cc(S(=O)(=O)N3CCCC(C(=O)O)C3)c21 (stereo not given)	0.0	3.4	13.4	-1.2
Nc1ccccc1SCC(=O)Nc1nc(-c2ccccc2)cs1	1.5*	0.8	-2.9	-4.0
Cc1ccc(S(=O)(=O)NCC[C@H]2CC[C@H](NC(=O)c3cnccn3)[C@H](CO)O2)cc1	-0.1	2.1	-3.7	-2.1
COc1ccc(NC(=O)N(C)C[C@H]2Oc3ccc(NC(=O)NC(C)C)cc3CC(=O)N([C@@H](C)CO)C[C@H]2C)cc1	0.2	0.3	-0.2	1.7
Cc1noc(C)c1S(=O)(=O)N(C)C[C@H]1Oc2ccc(NC(=O)CCCN(C)C)cc2C(=O)N([C@H](C)CO)C[C@H]1C	0.0	-0.8	-1.3	3.5
O=C(C[C@H]1C[C@@H]2c3cc(NC(=O)NC4CCCCC4)ccc3O[C@@H]2[C@@H](CO)O1)NCc1ccccn1	0.0	-2.1	1.3	-2.6
Cc1[nH]cnc1CN1CCc2c(c3ccccc3n2C)C1=O	0.0	2.7	80.7*	-3.1
C[C@@H]1CN([C@H](C)CO)C(=O)c2cccc(NS(C)(=O)=O)c2O[C@@H]1CN(C)CC1CCCCC1	-0.1	1.1	0.4	18.1*
C[C@H]1CCCCO[C@H](CN(C)C(=O)CCCN(C)C)[C@@H](C)CN([C@@H](C)CO)C(=O)c2cc(NC(=O)Nc3cccc4ccccc34)ccc2O1	-1.1	1.3	2.1	0.3
C[C@@H]1CN([C@@H](C)CO)C(=O)c2cccc(NC(=O)Nc3ccc4c(c3)OCO4)c2O[C@@H]1CN(C)C	0.0	-2.3	-0.3	-0.4
Cc1ccccc1OCc1nc(-c2cccnc2)no1	46.0*	3.7	-3.7	5.1
CCS(=O)(=O)N1CC2(C1)[C@@H](c1ccccc1)[C@H](CO)N2Cc1ccc(F)cc1	-0.3	-5.1	0.6	15.7*
O=C(Cn1nnc2ccccc21)OCc1ccccc1	0.3	1.6	-0.9	-2.0
CN(C(=O)CSc1n[nH]c(N)n1)C1CCCCC1	-0.3	0.9	0.3	-2.7
CCNC(=O)N1CCN(c2ccc(N3CCN(Cc4ccccc4)[C@H](C)C3)c(C)c2)[C@@H](C)C1	39.7*	3.4	-0.5	1.9
CCC(=O)N[C@@H]1CC[C@H](CC(=O)NCc2ccccc2OC)O[C@@H]1CO	0.2	-1.5	3.7	3.7
COc1ccc(C#Cc2cnc3c(c2)C(=O)N([C@@H](C)CO)C[C@@H](C)[C@@H](CN(C)C(=O)CN(C)C)O3)cc1	0.1	·	·	-2.5
COc1ccc(NC(=O)N2CC(=O)N3[C@H](CO)[C@H](c4ccc(C#CCC5CCCC5)cc4)[C@@H]3C2)cc1	·	0.3	-1.8	1.7
CCS(=O)(=O)Nc1ccc2c(c1)C(=O)N(C)C[C@H](OC)[C@@H](C)CN(Cc1nccs1)[C@H](C)CO2	0.0	1.3	1.2	-2.3
CO[C@H](CN(C)S(=O)(=O)c1cccc(Cl)c1)[C@@H](C)CN([C@H](C)CO)S(=O)(=O)c1cccc(Cl)c1	·	2.5	-3.8	4.1
C[C@@H]1CN([C@@H](C)CO)C(=O)c2cc(NS(C)(=O)=O)ccc2O[C@H]1CN(C)S(=O)(=O)c1cn(C)cn1	-0.2	-0.8	-2.2	-2.0
CC(C)(C)c1ccccc1NC(=O)Cn1cnc2cc([N+](=O)[O-])ccc2c1=O	42.9*	4.2	1.8	-1.4
O=C(O)C1C2CCC(C2)C1C(=O)NCCc1ccc(F)cc1 (stereo not given)	-0.1	-2.8	-1.1	17.5*
COc1ccc(-c2ccc3c(c2)[C@@H]2[C@@H](CCN2C(=O)C2CCOCC2)[C@H](CO)N3C)cc1	-0.5	·	·	·
CCOC(=O)c1cn(CC#N)c2cc(F)c(F)cc2c1=O	43.0*	6.8	-1.0	3.0
CCCN(C)C[C@H]1OCCCC[C@H](C)Oc2ccc(NC(=O)NC3CCCCC3)cc2C(=O)N([C@@H](C)CO)C[C@H]1C	-0.1	2.9	-2.2	-0.5
O=C(C1CCCC1)N1CC(=O)N2[C@H](CO)[C@H](c3ccc(C#CCc4ccccc4)cc3)[C@H]2C1	·	-2.0	1.8	0.1
